RE007 growth inh: qHTS Assay for Inhibitors of the HIV-1 protein Vpr. S. pombe RE007 Vpr strain, BacTiter-Glo ATP luminescence, 24 h. Potency, µM (top dose mostly 92.2 µM), without a hit: at the highest dose activity change, negative = less growth, actives largely listed as inhibitors. actives 0.21% (n = 360,000); active = well fitted falling curve with a large enough effect; inconclusive = small, poorly fitted or top-dose-only effect; inactive = no such curve, though single readings can be large or run the other way; also: % is scaled to controls: 0 for no effect and ±100 for the full control effect; nearly all actives have a fitted effect of over 50% in size
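Fission yeast strain RE007, carrying one chromosomally integrated HIV-1 vpr copy, was seeded at OD 0.01 in PMG+AL medium with 23 nL pinned compound. After 24 h at 30 °C and 99% humidity, viability was read by BacTiter-Glo luminescence.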
Pf growth 48h: Primary qHTS for delayed death inhibitors of the malarial parasite plastid, 48 hour incubation; P. falciparum luciferase growth in erythrocytes, 48 h; Potency, µM (top dose mostly 28.7 µM), for the others: at the highest dose activity change, negative = inhibition, actives largely listed as inhibitors; actives 5.9% (n = 310,000); active = well fitted inhibition curve with a large enough effect; inconclusive = small, poorly fitted or top-dose-only effect, or another doubt; inactive = no such curve, though single readings can be large or run the other way; also: % is scaled to controls: 0 for no effect and ±100 for the full control effect
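Erythrocytes infected with P. falciparum carrying an integrated firefly luciferase reporter (2% hematocrit, 0.1% parasitemia final) were exposed to compounds in RPMI 1640 with 0.5% Albumax at 37 C, 5% CO2. Growth inhibition was scored as reduced luminescence.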
NS1 function inh: qHTS Assay for Inhibitors of Influenza NS1 Protein Function; Potency, µM (highest dose often 46.1 µM), inactives show top-dose activity, positive = more growth; actives 0.4% (n = 270,000); also: actives are rising curves; nearly all actives have a fitted effect of over 50% in size
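OD600 was taken as the measure of yeast growth restored by compound in an NS1-expressing S. cerevisiae strain. Cells had been washed out of glucose medium and diluted 1:100 into galactose -URA medium, pH 6.0.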
SARS PLpro yeast: qHTS of Yeast-based Assay for SARS-CoV PLP. S. cerevisiae expressing SARS-CoV PLpro, growth rescue. actives 0.19% (n = 330,000). AID 485353, 2010. Potency, µM (titrated, usually from 32.9 µM), for the others: top-dose activity, positive = growth rescue, actives largely listed as activators; also: 0% is about no effect; nearly all actives have a fitted effect of over 55% in size
Pf growth 96h: Primary qHTS for delayed death inhibitors of the malarial parasite plastid, 96 hour incubation. P. falciparum luciferase reporter growth, 96 h. Potency, µM (doses to about 28.7 µM), for the others: at the highest dose activity change, negative = inhibition, hits mostly inhibitors. actives 6.9% (n = 320,000). AID 504834, 2011; active = well fitted inhibition curve with a large enough effect; inconclusive = small, poorly fitted or top-dose-only effect, or another doubt; inactive = no such curve, though single readings can be large or run the other way; also: % is scaled to controls: 0 for no effect and ±100 for the full control effect
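Plates of compound plus infected erythrocytes (2% hematocrit, 0.05% parasitemia final) incubate 96 hours, 37 C, 5% CO2. Detection reagent added; reduced luminescence from the parasites' luciferase reporter flags inhibition.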
* = called active by the depositor; ? = inconclusive; nt = no result shown; [ ] = dose if it differs, or a comment. An excerpt weighted towards active compounds, which were near 9.5% of everything screened. Unless noted, calls follow the shape of the full dose curve. Potency is read from the fitted curve at half-maximal effect.

SMILES	RE007 growth inh	Pf growth 48h	NS1 function inh	SARS PLpro yeast	Pf growth 96h
Cc1ccc(C)c(S(=O)(=O)NCc2ccncc2)c1	8%	?	0%	-8%	?
COc1ccc(CN(C)S(=O)(=O)c2nnc(NC(=O)c3cccc(F)c3)s2)cc1	-12%	14%	11%	1%	56%
O=C(NCCc1ccccc1F)N[C@@H](Cc1ccccc1)C(=O)O	5%	-3%	-8%	1%	41%
Cc1nc2ccc(NC(=O)c3cc(S(=O)(=O)N4CCOCC4)ccc3C)cc2s1	19%	nt	-12%	3%	9.3µM*
C=C(C)C1CC=C(C)/C(=N\NC(=S)Nc2ccc(C)cc2)C1 (stereo unspecified)	nt	15µM*	8%	?	10µM*
CC(O)CN(C)C (stereo unspecified)	nt	-10%	nt	nt	-14%
COc1ccc(CN2CCN(Cc3cc(=O)oc4cc(C)ccc34)CC2)c(OC)c1OC	-19%	?	0%	-3%	9.3µM*
CN1C(=O)N(C)C(=O)C2(Cc3cc(NC(=O)c4ccccc4)ccc3N3CCCC32)C1=O (stereo unspecified)	-11%	9.3µM*	10%	1%	10µM*
COc1ccc(N=NC2C(=O)N(c3ccccc3)N=C2C)cc1 (stereo unspecified)	-3%	87%	2%	1%	2.6µM*
Cn1c(=O)c2[nH]c(-c3ccccc3Cl)c(O)c2n(C)c1=O	-4%	4.7µM*	22%	-8%	13µM*
Cc1onc(-c2ccccc2Cl)c1C(=O)Oc1cc(N)n(S(=O)(=O)c2ccc(F)cc2)n1	25%	6%	-3%	-1%	?
CCCCCCn1c(O)c(C=NC2CCCCC2N)c(=O)[nH]c1=O (stereo unspecified)	6%	8%	0%	-2%	6.6µM*
O=C1N(Cc2cccc(Cl)c2)C[C@@H]2C[C@@H](c3cccn3-c3cccnc3)N3CCC[C@@]123	-12%	9.3µM*	-4%	0%	18%
CC(C)(C)C1CCc2c(C(=O)NNC(=O)CCCC(=O)O)csc2C1 (stereo unspecified)	8%	-2%	13%	1%	-20%
CCN(CC)CCn1c(NC(=O)c2ccc(C)cc2)nc2ccccc21	3%	121%	1%	-5%	6.6µM*
CS(=O)(=O)c1sc(C#N)c2c1C(=O)CC(c1ccccc1)C2 (stereo unspecified)	-4%	12µM*	-71%	-6%	?
O=S(=O)(c1ccc(SCCOc2ccc(Br)cc2)nc1)N1CCCC1	3%	?	nt	-2%	?
CC(=O)c1ccc(OCC(=O)Nc2cccc(S(=O)(=O)N3CCCC3)c2)cc1	-4%	?	nt	-2%	4.1µM*
c1ccc2c(N3CCCC3)nc(-c3ccncc3)nc2c1	?	?	-96%	-12%	?
CSc1ccc(CN2CCN(C(C)C)C(CCO)C2)cc1 (stereo unspecified)	1%	19%	-1%	-1%	?
CC/C(=N/NC(=O)c1ccc2c(c1)OCO2)c1ccccc1O	-10%	nt	nt	nt	nt
COc1cc(C(=O)Nc2ccc(C(=O)c3cccs3)cc2)cc(OC)c1OC	7%	?	-8%	-5%	9.3µM*
CC(=O)Nc1ccc(NC(=O)C(C)OC(=O)C2CCN(S(=O)(=O)c3cccs3)CC2)cc1 (stereo unspecified)	-2%	0%	1%	0%	0%
CCn1cc(C(=O)NCc2ccc3c(c2)OCO3)c(=O)c2cc(S(=O)(=O)N3CCOCC3)ccc21	0%[3.69 µM]	?	5%	7%	?
Fc1ccc(NC(=S)Nc2ccccc2N2CCOCC2)cc1Cl	2%	?	nt	-16%	-29%
SMILES	RE007 growth inh	Pf growth 48h	NS1 function inh	SARS PLpro yeast	Pf growth 96h
O=C(NN=C(c1ccccc1)c1ccccc1)C(CCl)C1CCCCC1 (stereo unspecified)	-3%	15%	nt	-7%	?
N[C@@H](Cc1cccc([N+](=O)[O-])c1)C(=O)O	nt	nt	5%	nt	nt
O=C(c1cc(=O)[nH]c2ccccc12)N1CCN(c2ccccc2)CC1	4%	26%	3%	0%	-9%
CC(C)(C)OC(=O)NCCCC[C@@H](C(=O)NCCCCCCCCCCC(=O)N1CCN(C(=O)OC(C)(C)C)CC1)n1cc(CCO)nn1	3%	1.9µM*	nt	6%	2.6µM*
CC(C)OC(=O)c1c(N)n(CCCN2CCOCC2)c2nc3ccccc3nc12	3%	nt	-7%	2%	?
C/C(=C/c1oc2ccc(O)cc2c1[N+](=O)[O-])N(C)C	-10%	nt	7%	12%	15µM*
COc1cccc(C(O)c2nc(/C=C/c3ccc(C(F)(F)F)cc3)cs2)c1 (stereo unspecified)	-9%[18.4 µM]	nt	nt	nt	nt
O=C(Nc1ccc([N+](=O)[O-])cc1)C1CC1(c1ccccc1)c1ccccc1 (stereo unspecified)	25%	12µM*	1%	20%	?
COc1cc(C=C2C(=O)c3ccccc3C2=O)ccc1O	-26%	33%	-1%	-1%	5%
Cc1occc1C(=O)N=Nc1c(O)[nH]c2ccc(Br)cc12	nt	139%	0%	-25%	4.1µM*
CC(CCC(=O)Nc1nncs1)C(=O)O (stereo unspecified)	10%	-1%	?	-1%	12µM*
Cc1ccc(SCCNC(=O)/C=C/c2cccc([N+](=O)[O-])c2)cc1	-12%	21%	-27%	-58%	30%
CCn1cc(C(=O)NC(C)CCc2ccccc2)c(=O)c2cc(S(=O)(=O)N(C)C)ccc21 (stereo unspecified)	11%	6.6µM*	-5%	1%	43%
CCOC(=O)c1sc2nc(SCC#N)n(CCCN3CCCC3=O)c(=O)c2c1C	2%	10µM*	2%	0%	?
COc1ccc(/C=C/c2ccccc2)cc1[C@H]1[C@@H]2C=CCC[C@@]2(C)C(=O)N1Cc1ccccc1	-9%	10µM*	?	-2%	?
Cc1cc(C)c2c(N)c(C(=O)c3ccc(Br)cc3)oc2n1	-16%	5%	-47%	-4%	15%
O=C(NC1CCCC1)C(c1ccc(O)cc1)N(CC1CCCO1)C(=O)C1COc2ccccc2O1 (stereo unspecified)	5%	?	-57%	1%	15%
c1ccc(-c2onc(-c3ccco3)c2-c2ccc3c(c2)OCO3)cc1	14%	?	-6%	0%	13µM*
Cc1ccc(NC2CC(=O)N(c3ccc(N4CCCCC4)cc3)C2=O)cc1 (stereo unspecified)	-17%	4%	7%	0%	1.7µM*
COc1ccc2cc(C(c3nnnn3C(C)(C)C)N3CCSCC3)c(=O)[nH]c2c1 (stereo unspecified)	-12%	12µM*	5%	1%	-3%
CCc1ccc(/C=N/n2c(C)cc(C)c(C#N)c2=O)cc1	nt	9.3µM*	?	16%	1.7µM*
COc1ccc(C(CNC(=O)COc2ccc(Cl)c(C)c2)N2CCCCC2)cc1 (stereo unspecified)	1%	?	-6%	4%	7%
COc1ccc(CSc2nncn2N)cc1[N+](=O)[O-]	15%	39%	5%	16%	7.4µM*

Assay outcomes from PubChem BioAssay.
